aDG glyco up: activators of alpha-DG glycosylation, primary screen, uHTS, Pro5-aDG cells, AlphaScreen; alpha-DG glycosylation AlphaScreen (IIH6); 0% Pro5, 100% B10-LARGE cell signal; activation, % at 10 µM; 360,000 compounds, 0.22% hits;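 active = activation of at least 8% versus controls, or a plate z-score of at least 8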;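 also: Pro5 are CHO cells carrying HIG-tagged alpha-DG that lacks glycosylation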
PHOSPHO1 block: PubChem AID 1565 | Phosphoethanolamine/phosphocholine phosphatase (Homo sapiens), Q8TCT1 | recombinant PHOSPHO1, absorbance phosphatase assay | inhibition, % at 13.3 µM | 290,000 compounds, 1.1% hits; in the data active = inhibition above about 60%
ALR inh: inhibitors of human ALR sulfhydryl oxidase, primary screen, biochemical, H2O2 detection, HRP-luminol luminescence, single point. FAD-linked sulfhydryl oxidase ALR (Homo sapiens), P55789. purified ALR, DTT oxidation. inhibition, % (no concentration beside the values). 290,000 compounds, 3.8% hits. AID 485317, 2010;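 active = mean replicate inhibition above about 79%, with every replicate also reaching it, limit read from the data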
Target sequence (P55789 whole entry, looked up): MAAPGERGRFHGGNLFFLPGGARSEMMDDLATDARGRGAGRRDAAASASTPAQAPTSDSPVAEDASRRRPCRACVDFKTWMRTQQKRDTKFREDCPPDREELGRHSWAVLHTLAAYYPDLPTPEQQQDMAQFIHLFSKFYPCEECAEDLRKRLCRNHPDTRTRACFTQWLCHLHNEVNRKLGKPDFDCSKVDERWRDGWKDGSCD
rCAG binder: binders of r(CAG) RNA repeats, primary screen, biochemical, fluorescence. r(CAG) RNA repeat, TO-PRO-1 dye displacement fluorescence. inhibition, % at 3 µM. 370,000 compounds, 1.3% hits;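 active = inhibition above the plate cutoff, the mean of all test compounds on that plate plus 3 SD, cut at about 35% in these data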;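 also: higher means more dye released from RNA so lower well fluorescence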
A3A deaminase: APOBEC3A ssDNA deaminase inhibitors, primary screen, selectivity assay for APOBEC3G inhibitor project, biochemical, FAM/TAMRA oligo cleavage fluorescence | 330,000 compounds, 0.41% hits | recombinant A3A, FAM/TAMRA ssDNA deamination fluorescence | inhibition, % at 20 µM | DNA dC->dU-editing enzyme APOBEC-3A (Homo sapiens), P31941 | AID 493011, 2011;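 active = at least 40% inhibition at 20 µM here, with at most 30% in a related deaminase screen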
Target sequence (P31941 whole entry, looked up): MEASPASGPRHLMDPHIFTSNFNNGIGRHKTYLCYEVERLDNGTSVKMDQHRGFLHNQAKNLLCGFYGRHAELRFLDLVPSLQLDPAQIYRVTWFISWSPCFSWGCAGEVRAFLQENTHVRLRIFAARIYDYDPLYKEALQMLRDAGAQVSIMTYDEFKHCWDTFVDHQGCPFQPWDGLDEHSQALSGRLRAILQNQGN
A3G deaminase: APOBEC3G DNA deaminase inhibitors, primary screen, biochemical, fluorescence, single-stranded DNA substrate, uHTS. inhibition, % at 20 µM. DNA dC->dU-editing enzyme APOBEC-3G (Homo sapiens), Q9HC16. 330,000 compounds, 0.28% hits. recombinant A3G, ssDNA deamination FAM/TAMRA fluorescence;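 active = inhibition of at least 40% at 20 µM, with no more than 30% in the related APOBEC3A deaminase screen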
APOBEC3G confirm: APOBEC3G deaminase inhibitor retest, confirmation, biochemical, fluorescence, single-stranded DNA substrate, single concentration. shares compounds with A3G deaminase. recombinant A3G ssDNA deaminase, UDG/FAM-TAMRA fluorescence. inhibition, % at 20 µM. 890 compounds, 72% hits;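 active = inhibition reaching a set limit in any replicate at 20 µM, the limit being 80% of the first screen's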
UDG ctr A3G: E. coli UDG inhibitors, confirmation, counter-screen for APOBEC3G inhibitor project, biochemical, single concentration, fluorescence, FAM/TAMRA oligo | shares compounds with A3G deaminase | UDG counterscreen | inhibition, % at 20 µM | 710 tested, under 10 active | AID 504715, 2011;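 active = compounds giving 40% or more inhibition at 20 µM in any one of the three replicates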;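 also: inhibitors lower the FAM signal released by uracil excision and alkaline cleavage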
Large screens that a line does not name were inactive (follow-up assays come after a bar, where shown). The list is not random: actives were taken first. Their share in the collection is about 5.4%.

CN(C)CCNc1ncnc2c1ncn2[C@H]1CN(CCc2ccccc2)C[C@@H](CO)O1	none (no result: PHOSPHO1 block, ALR inh, A3A deaminase, A3G deaminase)
COC(=O)c1sc(NC(=O)c2cc(-c3ccccc3)nc3ccccc23)c(C#N)c1C	PHOSPHO1 block 96.2, A3G deaminase 63.6 | APOBEC3G confirm 57.7 | UDG ctr A3G inactive
Cc1nc(SCc2ccc(O)c([N+](=O)[O-])c2)c([N+](=O)[O-])[nH]1	A3G deaminase 63.3 | APOBEC3G confirm 57.8 | UDG ctr A3G inactive
CC(=O)c1sc2nsc(SCCN3CCOCC3)c2c1N	PHOSPHO1 block 86, ALR inh inconclusive, A3G deaminase 62 | APOBEC3G confirm 59 | UDG ctr A3G inactive
CCOC(=O)C1CCN(C(=O)c2cccc(NC3=NC4CS(=O)(=O)CC4S3)c2)CC1 (configuration not stated)	none
CCOC(=O)c1sc(N/N=C/c2ccccc2)nc1C	A3G deaminase 53 (no result: ALR inh) | APOBEC3G confirm 64 | UDG ctr A3G inactive
O=C(/C=C/c1cc[n+](CC(=O)c2ccc3cccc4c3c2CC4)cc1)c1ccc2cccc3c2c1CC3	A3G deaminase 54 (no result: ALR inh, rCAG binder) | APOBEC3G confirm 55
COCCn1nnnc1C(c1cccs1)N1CCN(c2nc3ccccc3s2)CC1 (configuration not stated)	A3G deaminase 56.5 | APOBEC3G confirm inactive
CCC(NC(=O)CN1CCN(c2cccc(OC)c2)CC1)c1ccccc1 (configuration not stated)	none (no result: aDG glyco up, PHOSPHO1 block, ALR inh, A3A deaminase, A3G deaminase)
S=c1[nH]nc(-c2ccccn2)n1/N=C/c1cccc2ccccc12	PHOSPHO1 block 78.5, ALR inh 95.9, A3G deaminase 66.1 | APOBEC3G confirm 70.2 | UDG ctr A3G inactive
Cc1cc(-c2nsc(=O)o2)c(S(C)(=O)=O)s1	PHOSPHO1 block 69.2, ALR inh 99.2, A3G deaminase 65.8 | APOBEC3G confirm 69.2
Cc1[nH]c(C)c(S(=O)(=O)NCc2ccc(Cl)cc2)c1C(=O)N1CCCC1	none
O=C(O)/C=C\C(=O)Nc1ccc(Oc2ccccc2)cc1	none
COC(=O)C1=C(C)N(Cc2ccccc2C(F)(F)F)C(=NCc2ccc(OC)cc2)NC1c1cccc(Cl)c1 (configuration not stated)	none (no result: aDG glyco up, PHOSPHO1 block, ALR inh, A3A deaminase, A3G deaminase)
Cc1ccc(S(=O)(=O)/N=C2\C=C(Nc3ccc(O)cc3)C(=O)c3ccccc32)cc1	none (no result: PHOSPHO1 block, rCAG binder)
COc1cc(N=c2ssnc2Cl)cc(OC)c1	A3G deaminase 65 | APOBEC3G confirm 65
CN(c1ccc(OCC(=O)Nc2ccc(S(N)(=O)=O)cc2)cc1)S(=O)(=O)c1ccc(F)cc1	none (no result: PHOSPHO1 block, ALR inh, A3A deaminase, A3G deaminase)
Cc1cc(S(=O)(=O)N(Cc2ccccn2)Cc2ccco2)ccc1-n1cnnn1	A3G deaminase 50.3 | APOBEC3G confirm inactive
CCOC(=O)c1ccc(CC2S/C(=C(\C#N)C(C)=O)NC2=O)cc1 (configuration not stated)	none
O=C(O)c1cccc(-n2sc3ccccc3c2=O)c1	A3G deaminase 83 (no result: PHOSPHO1 block) | APOBEC3G confirm 91 | UDG ctr A3G inactive
CC(=O)CC[C@@H]1CC[C@]2(CCCN(C(=O)C(C)(C)C)C2)O1	none (no result: aDG glyco up, PHOSPHO1 block, ALR inh, A3A deaminase, A3G deaminase)
CCn1c(=O)c2c3c(sc2n2c(=S)[nH]nc12)CCC3	PHOSPHO1 block 102.0, ALR inh 86.8, A3G deaminase 59.1 | APOBEC3G confirm 88.0 | UDG ctr A3G inactive
CCOc1ccc(NC(=O)CN(C)CC(=O)Nc2cc(Cl)ccc2C#N)cc1OCC	A3G deaminase 91 | APOBEC3G confirm inactive
CCCN(C(=O)c1ccco1)c1nnc(-c2cccc(C)c2)s1	A3G deaminase 64.8 (no result: ALR inh) | APOBEC3G confirm inactive
S=c1[nH]nc(Cc2cccs2)n1-c1ccccc1	A3G deaminase 57 | APOBEC3G confirm 59 | UDG ctr A3G inactive
CCOC(=O)c1ccc(Nc2nc(-c3cccnc3)nc3ccccc23)cc1	none
CC(=O)c1cccc(OCc2cc(C(=O)N3CCSCC3)no2)c1	none
Cc1cccc(C(=O)Nc2nc3ncccn3c2-c2ccc(F)cc2)c1	none (no result: aDG glyco up, PHOSPHO1 block, ALR inh, A3A deaminase, A3G deaminase)

Source: PubChem
